Records with an inconclusive call do not appear. Entries that show only a call come without a potency. Active and inactive are the calls of the source. Unless noted, the call rests on the fitted dose curve; in most records, active means well fitted curve in the direction sought with a large enough effect; inconclusive means small, poorly fitted or top-dose-only effect, or another doubt; inactive means no such curve, though single readings can be large; an effect the other way counts as inactive or inconclusive.
Experiments:
[1] = Primary qHTS for Vero E6 cytotoxicity: counterscreen for inhibitors of SARS-S pseudo-typed particle cell entry (AID 1479150; calls by dose curve)
[2] = Cytotoxicity counterscreen for inhibitors of SARS-CoV-2 cell entry (AID 1645845; calls by dose curve; further: nearly all actives have a fitted effect of over 50% in size; further: potency means the concentration at half of the fitted maximal effect)
Outline: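 Counterscreen run in the same HEK293-ACE2 line as the pseudotyped-particle entry assay, without particles. Viability after 48 h at 37 C was read as ATP luminescence, scaled between cell-containing and cell-free wells.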

[3] = Primary qHTS to identify inhibitors of SARS-CoV-2 cell entry (AID 1645846; calls by dose curve; further: nearly all actives have a fitted effect of over 45% in size; further: potency means the concentration at half of the fitted maximal effect); conditions: activity change, negative = inhibition: at 57.1 µM (top of the series) unless noted
Outline: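 HEK293-ACE2 (Expi293F, stable hACE2), 1500 cells/well, o/n 37C; cpd 23 nL pin, 1 h; MLV-PP w/ SARS-CoV-2-S (Wuhan-Hu-1, Δ19 C-term); 48 h 37C; Bright-Glo luminescence; normalized vs S-PP and bald PP.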

[4] = Primary qHTS for inhibitors of La Crosse Virus (LACV) - induced cell death in SH-SY5Y cells (AID 1508616);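 further: top concentration of the series differs between compounds; higher means more rescue of cells from virus-induced death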
Outline: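 Rescue of virus-induced death was read as ATPLite luminescence after 6 days at 37C, scaled between DMSO wells with LACV and without virus. Cells were SH-SY5Y, 6000/well, infected at 0.01 MOI after compound addition.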

[5] = biological target: Calcium and integrin-binding protein 1 (Homo sapiens) (UniProt Q99828); experiment: Validation qHTS for Identification of Calcium Integrin Binding protein 1 (CIB1) Competitor (AID 1508618); further: potency means the concentration at half of the fitted maximal effect
Sequence of Calcium and integrin-binding protein 1 (Homo sapiens) (Q99828 whole entry, looked up): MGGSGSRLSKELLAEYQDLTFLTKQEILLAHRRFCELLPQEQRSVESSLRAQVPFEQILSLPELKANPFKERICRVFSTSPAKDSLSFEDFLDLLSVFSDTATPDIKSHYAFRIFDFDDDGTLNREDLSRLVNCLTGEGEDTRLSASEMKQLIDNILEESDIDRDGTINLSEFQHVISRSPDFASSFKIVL
Outline: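 CIB1-GST (1 uM final) incubated 15 min at room temperature with compounds (up to 114 uM), then FITC-labelled alphaIIb peptide (100 nM) added. FP read (Ex 480/Em 540) after 15 min, pH 7.4 buffer containing 5 mM CaCl2.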

[6] = biological target: Calcium and integrin-binding protein 1 (Homo sapiens) (UniProt Q99828); experiment: Primary qHTS for Identification of Calcium Integrin Binding Protein 1 (CIB1) Competitor (AID 1508620);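 further: GST tagged CIB1 binding a fluorescein labelled alphaIIb integrin peptide tracer; top concentration of the series differs between compounds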
Outline: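 Fluorescence polarization competition: GST-tagged CIB1 (1 uM final) preincubated with compound 15 min at room temperature, then FITC-labelled alphaIIb peptide (100 nM final) added. After 15 min at room temperature, polarization read at Ex 480/Em 540.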

[7] = Counterscreen qHTS for small molecule stabilizers of the endoplasmic reticulum resident proteome: GLuc-NoTag assay (AID 1508627); further: potency means the concentration at half of the fitted maximal effect
Outline: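 Counterscreen line: SH-SY5Y-GLuc-NoTag. Seed, 5 h; compound, 19 h; thapsigargin 100 nM, 4 h; 37C/5% CO2. Readout: secreted GLuc luminescence, coelenterazine 0.07x final, no lysis.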

[8] = Primary qHTS for small molecule stabilizers of the endoplasmic reticulum resident proteome: Secreted ER Calcium Modulated Protein (SERCaMP) assay (AID 1508630)
Outline: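 The SH-SY5Y reporter protocol was run at 3 concentrations up to 38.3 uM (primary) or 11 concentrations (follow-up): 16 h compound, 100 nM thapsigargin for 4 h, then extracellular luciferase luminescence.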

[9] = Confirmatory qHTS for VERO E6 Cytotoxicity Assay: Counterscreen for SARS-CoV-2 CPE Assay (AID 1508605; calls by dose curve; further: nearly all actives have a fitted effect of over 60% in size)
[10] = biological target: Cytochrome P450 2C9 (Homo sapiens) (UniProt P11712); experiment: Cytochrome P450 family 2 subfamily C member 9 (CYP2C9) small molecule antagonists: luciferase biochemical (cell-free) qHTS assay (AID 1645842; active means well fitted curve in the direction sought with a large enough effect in the repeat runs; an effect the other way counts as inactive or inconclusive; further: nearly all actives have a fitted effect of over 55% in size; further: potency means the concentration at half of the fitted maximal effect)
Sequence of Cytochrome P450 2C9 (Homo sapiens) (P11712 whole entry, looked up): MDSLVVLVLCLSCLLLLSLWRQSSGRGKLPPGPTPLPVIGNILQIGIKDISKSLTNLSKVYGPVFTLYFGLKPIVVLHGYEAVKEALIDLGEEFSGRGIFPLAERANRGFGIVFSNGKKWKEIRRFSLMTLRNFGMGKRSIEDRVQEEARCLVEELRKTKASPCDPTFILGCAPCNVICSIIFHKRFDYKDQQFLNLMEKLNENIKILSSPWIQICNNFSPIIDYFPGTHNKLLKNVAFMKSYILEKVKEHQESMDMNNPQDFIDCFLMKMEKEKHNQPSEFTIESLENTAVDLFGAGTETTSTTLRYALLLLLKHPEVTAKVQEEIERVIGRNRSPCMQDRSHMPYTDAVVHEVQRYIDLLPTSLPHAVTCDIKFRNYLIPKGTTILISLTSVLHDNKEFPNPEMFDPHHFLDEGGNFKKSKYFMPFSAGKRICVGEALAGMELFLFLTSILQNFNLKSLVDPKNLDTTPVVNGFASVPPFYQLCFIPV
Outline: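 P450-Glo CYP2C9 system: proluciferin substrate with enzyme in mix containing 0.4% BSA, 10 min at room temperature, then NADPH regeneration solution added and incubated 1 h at 37C. Detection reagent stopped reaction; luminescence read after 20 min as RLU.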

[11] = biological target: Calcium and integrin-binding protein 1 (Homo sapiens) (UniProt Q99828); experiment: Confirmatory qHTS for Identification of Calcium Integrin Binding Protein 1 (CIB1) Competitor (AID 1508617); further: nearly all actives have a fitted effect of over 65% in size
Outline: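 Compounds at up to 114 uM final met 1 uM GST-tagged CIB1 for 15 min at room temperature (HEPES pH 7.4, 5 mM CaCl2). FITC-labelled alphaIIb peptide, 100 nM, added; polarization read after 15 min more.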

[12] = biological target: Cytochrome P450 3A4 (Homo sapiens) (UniProt P08684); experiment: Cytochrome P450 family 3 subfamily A member 4 (CYP3A4) small molecule antagonists: luciferase qHTS assay (AID 1645841; active means well fitted curve in the direction sought with a large enough effect in the repeat runs; an effect the other way counts as inactive or inconclusive; further: nearly all actives have a fitted effect of over 45% in size)
Sequence of Cytochrome P450 3A4 (Homo sapiens) (P08684 whole entry, looked up): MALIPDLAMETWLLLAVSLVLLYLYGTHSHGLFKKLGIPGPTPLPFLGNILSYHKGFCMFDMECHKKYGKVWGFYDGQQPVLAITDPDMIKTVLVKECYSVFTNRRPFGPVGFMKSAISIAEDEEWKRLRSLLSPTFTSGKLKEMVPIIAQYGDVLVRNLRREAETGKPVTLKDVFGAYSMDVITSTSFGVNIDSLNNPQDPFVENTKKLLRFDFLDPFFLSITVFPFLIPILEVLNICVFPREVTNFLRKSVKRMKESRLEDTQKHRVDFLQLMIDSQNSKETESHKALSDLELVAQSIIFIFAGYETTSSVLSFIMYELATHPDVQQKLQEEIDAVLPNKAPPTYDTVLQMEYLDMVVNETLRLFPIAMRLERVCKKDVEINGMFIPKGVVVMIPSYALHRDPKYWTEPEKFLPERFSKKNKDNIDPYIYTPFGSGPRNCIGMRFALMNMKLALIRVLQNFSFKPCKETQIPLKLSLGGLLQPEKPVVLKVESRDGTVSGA
Outline: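 P450-Glo CYP3A4 enzyme with proluciferin substrate preincubated 10 min with compound at room temperature, then NADPH regeneration 1 h. Luciferin detection reagent added for 20 min; luminescence recorded. Ketoconazole positive control.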

[13] = A High-Content qHTS Against Drug Library for the Identification of Small Molecules that Inhibit DYT1 Early Onset Primary Dystonia-Associated Cell Pathology (AID 1645839; calls by dose curve)
Outline: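 Cells were seeded and left for 24 h, then dosed with compound alongside tetracycline induction of mutant EGFP-TorsinA. They were incubated for 48 h, fixed in 4% paraformaldehyde, permeabilized and imaged for mislocalization (%pathology) and cell count.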

[14] = biological target: Cytochrome P450 2D6 (Homo sapiens) (UniProt P10635); experiment: Cytochrome P450 family 2 subfamily D member 6 (CYP2D6) small molecule antagonists: luciferase biochemical (cell-free) qHTS assay (AID 1645840; active means well fitted curve in the direction sought with a large enough effect in the repeat runs; an effect the other way counts as inactive or inconclusive; further: nearly all actives have a fitted effect of over 55% in size; further: potency means the concentration at half of the fitted maximal effect)
Sequence of Cytochrome P450 2D6 (Homo sapiens) (P10635 whole entry, looked up): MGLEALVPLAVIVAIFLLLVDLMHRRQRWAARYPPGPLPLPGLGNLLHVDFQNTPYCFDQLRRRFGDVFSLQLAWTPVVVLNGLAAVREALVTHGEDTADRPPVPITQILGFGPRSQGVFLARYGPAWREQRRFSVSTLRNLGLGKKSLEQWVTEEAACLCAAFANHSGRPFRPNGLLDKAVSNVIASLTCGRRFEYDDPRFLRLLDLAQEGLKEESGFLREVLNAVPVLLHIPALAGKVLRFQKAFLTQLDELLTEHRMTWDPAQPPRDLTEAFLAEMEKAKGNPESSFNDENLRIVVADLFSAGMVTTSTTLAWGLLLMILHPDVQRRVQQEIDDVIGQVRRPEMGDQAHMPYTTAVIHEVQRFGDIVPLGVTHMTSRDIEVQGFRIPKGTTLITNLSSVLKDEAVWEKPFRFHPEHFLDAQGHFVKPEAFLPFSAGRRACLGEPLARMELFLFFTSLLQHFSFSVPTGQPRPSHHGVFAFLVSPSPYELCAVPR
Outline: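 P450-Glo CYP2D6 system: proluciferin substrate converted by enzyme to luciferin, read by luminescence proportional to activity. Enzyme-substrate mix with compound 10 min at room temperature, then NADPH regeneration 1 h before detection reagent.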

[15] = Confirmatory qHTS for small molecule stabilizers of the endoplasmic reticulum resident proteome: Secreted ER Calcium Modulated Protein (SERCaMP) assay (AID 1508628); further: nearly all actives have a fitted effect of over 40% in size
Outline: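 Reporter secretion upon ER calcium depletion (100 nM thapsigargin, 4 h, 37C) is measured as medium luminescence with coelenterazine, after 16 h compound pretreatment of SH-SY5Y-GLuc-SERCaMP cells; primary at three concentrations up to 38.3 uM, follow-up at 11 (up to 76.6 uM).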

[16] = Cell Viability qHTS for small molecule stabilizers of the endoplasmic reticulum resident proteome (AID 1508629); conditions: cell viability counter-screen, 100 nM thapsigargin for final 4 h;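 further: human SH-SY5Y neuroblastoma cells carrying the GLuc-SERCaMP reporter; compound exposure about 46 h in total before the viability read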

In the case of `CCCC(CCC)C(=O)O`, the Potency [1] is reported as “inactive”, the Potency [2] is reported as “inactive” and the Potency [3] is reported as “inactive”. The activity change, negative = inhibition [3] was -12.6%.

For `COc1ccccc1Oc1c(NS(=O)(=O)c2ccc(C(C)(C)C)cc2)nc(-c2ncccn2)nc1OCCO`, the Potency [1] was “inactive”, the Potency [2] was “inactive” and the activity change, negative = inhibition [3] was -16.5%.

In the case of `O=C1c2cccc3c2[C@H](CCC3)CN1[C@@H]1CN2CCC1CC2`, the Potency [1] is reported as “inactive”, the Potency [2] is reported as “inactive” and the Potency [3] is reported as “inactive”.

For `CC[C@@]1(O)C(=O)OCc2c1cc1n(c2=O)Cc2cc3c(CN(C)C)c(O)ccc3nc2-1`, the Potency [1] was “inactive” and the Potency [2] was “inactive”.

For `Fc1ccc(C(OCCN2CCN(CCCc3ccccc3)CC2)c2ccc(F)cc2)cc1`, the Potency [4] was “inactive”, the Potency [5] was “inactive” and the Potency [6] was “inactive”. The Potency [7] was 44.7 µM (active), the outcome [8] was “inactive” and the Potency [3] was 17.8 µM (active).

For `O=C(O)C(=O)c1cn(Cc2ccccc2)c2ccc(-c3ccc(OC(F)(F)F)cc3)cc12`, the Potency [9] was “inactive”, the Potency [6] was “inactive” and the outcome [8] was “inactive”. For the same compound, the Potency [10] was 16.9 µM (active) and the Potency [2] was “inactive”.

With `Fc1ccc([C@@H]2CCNC[C@H]2COc2ccc3c(c2)OCO3)cc1` the Potency [1] was “inactive” and the activity change, negative = inhibition [3] was -4.22%.

In the case of `CN1C[C@H](CNC(=O)OCc2ccccc2)C[C@@H]2c3cccc4c3c(cn4C)C[C@H]21`, the Potency [4] is reported as “inactive”, the outcome [11] is reported as “inactive” and the Potency [5] is reported as 44.7 µM (active). For the same compound, the outcome [12] was “inactive” and the Potency [10] was “inactive”.

For `O=C1NCN(c2ccccc2)C12CCN(CC1COc3ccccc3O1)CC2` (centres undefined), the Potency [4] was “inactive”, the Potency [5] was “inactive” and the outcome [8] was “inactive”. For the same compound, the Potency [13] was “inactive”, the Potency [14] was 0.0245 µM (active) and the Potency [10] was 6.17 µM (active).

For `CCOP(=S)(OCC)Oc1cc(C)nc(C(C)C)n1`, the Potency [4] was “inactive”, the Potency [6] was “inactive” and the Potency [13] was “inactive”. For the same compound, the Potency [14] was “inactive” and the Potency [10] was 1.95 µM (active).

With `CC1OC(C)OC(C)O1` (centres undefined) the Potency [4] was “inactive”, the Potency [6] was “inactive” and the outcome [8] was “inactive”. For the same compound, the Potency [13] was “inactive”, the Potency [14] was “inactive” and the Potency [10] was “inactive”.

For `NN=C(N)N`, the Potency [4] was “inactive”, the Potency [5] was “inactive” and the outcome [8] was “inactive”. For the same compound, the Potency [13] was “inactive”, the Potency [14] was “inactive” and the Potency [10] was “inactive”. For the same compound, the Potency [2] was “inactive” and the activity change, negative = inhibition [3] was 4.5%.

With `COc1ccccc1N1CCNCC1` the Potency [4] was “inactive”, the Potency [5] was “inactive” and the outcome [8] was “inactive”. The Potency [13] was “inactive”, the Potency [14] was “inactive” and the outcome [12] was “inactive”. The Potency [10] was “inactive”.

In the case of `CC[N+](CC)(CC)CC`, the Potency [4] is reported as “inactive”, the Potency [6] is reported as “inactive” and the outcome [8] is reported as “inactive”. The Potency [13] was “inactive”, the Potency [14] was “inactive” and the Potency [10] was “inactive”.

In the case of `COC[C@@H](NC(C)=O)C(=O)NCc1ccccc1`, the Potency [4] is reported as “inactive”, the Potency [6] is reported as “inactive” and the Potency [15] is reported as “inactive”. For the same compound, the outcome [8] was “inactive”, the Potency [13] was “inactive” and the Potency [14] was “inactive”. For the same compound, the Potency [10] was “inactive”, the Potency [2] was “inactive” and the Potency [3] was “inactive”.

For `CCN(CC)CCOC(=O)C(O)(c1ccccc1)c1ccccc1`, the Potency [4] was “inactive”, the Potency [6] was “inactive” and the Potency [7] was “inactive”. For the same compound, the Potency [15] was “inactive”, the max response [16] was 31.2% (inactive) and the Potency [13] was “inactive”. The Potency [14] was 5.49 µM (active) and the Potency [10] was “inactive”.

In the case of `CCC1(C2=NCCN2)Cc2ccccc2O1` (centres undefined), the Potency [4] is reported as “inactive”, the Potency [5] is reported as “inactive” and the outcome [8] is reported as “inactive”. The Potency [13] was “inactive” and the Potency [10] was “inactive”.

In the case of `CC[N+]1(C)CCCC(OC(=O)C(O)(c2ccccc2)c2ccccc2)C1` (centres undefined), the Potency [4] is reported as “inactive”, the Potency [6] is reported as “inactive” and the Potency [13] is reported as “inactive”. For the same compound, the Potency [14] was 2.75 µM (active) and the Potency [10] was “inactive”.

For `NP(N)(=O)NC(=O)c1ccc(F)cc1`, the Potency [4] was “inactive”, the outcome [8] was “inactive” and the Potency [13] was “inactive”. For the same compound, the Potency [14] was “inactive” and the Potency [10] was “inactive”.

In the case of `CN1C(=S)CN=C(c2ccccc2)c2cc(Cl)ccc21`, the Potency [4] is reported as “inactive”, the outcome [8] is reported as “inactive” and the Potency [13] is reported as “inactive”. The Potency [10] was 12.3 µM (active).

In the case of `COc1ccc(Cc2nccc3cc(OC)c(OC)cc23)cc1OC`, the Potency [4] is reported as “inactive”, the Potency [6] is reported as “inactive” and the outcome [8] is reported as “inactive”. The Potency [13] was “inactive”, the Potency [14] was 4.9 µM (active) and the Potency [10] was 9.77 µM (active). The Potency [2] was 7.94 µM (active).

With `O=C(O)c1ccc2[nH]cc(CCCCN3CC=C(c4ccccc4)CC3)c2c1` the Potency [4] was “inactive”, the Potency [6] was “inactive” and the outcome [8] was “inactive”. The Potency [13] was “inactive”, the Potency [14] was 15.5 µM (active) and the Potency [10] was “inactive”.

In the case of `CNCC(O)c1ccc(O)cc1` (centres undefined), the Potency [4] is reported as “inactive”, the Potency [5] is reported as “inactive” and the outcome [8] is reported as “inactive”. The Potency [13] was “inactive”, the Potency [14] was “inactive” and the Potency [10] was “inactive”. The Potency [2] was “inactive”.

From PubChem BioAssay (NCATS)
